Data reported in the supplement of paper PMC6607015.
Where a name gives a salt, the structure may show the parent alone.

Tests used:
Conditions in all cases: compound concentration in added solution (µM; 5 µl added to 20 µl cells): 10; 18 h
A431 [1] = experiment: LBPA endosome anti-LBPA integrated intensity (sum per cell), Z-score; higher = more LBPA staining
In short: (§1)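 HeLa MZ or A431 cells (3,500/well in 20 µl) were seeded onto 5 µl of 10 µM compound solution in duplicate 384-well imaging plates, incubated 18 h, then fixed in 4% PFA. Cells were stained with 6C4 anti-LBPA antibody, filipin, propidium iodide and CellTracker green, and four 20× images were taken per well. MetaXpress segmentation gave per-cell integrated LBPA or filipin intensity, either whole-cell or within LBPA endosomes. Values are Z-scores normalised in AcuityXpress.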

HeLa MZ [2] = experiment: as above
In short: as §1

A431 [3] = experiment: whole-cell filipin (free cholesterol) integrated intensity, Z-score; higher = more cholesterol staining
In short: as §1

HeLa MZ [4] = experiment: as above
In short: as §1

A431 [5] = experiment: filipin (cholesterol) integrated intensity within LBPA endosomes, Z-score; higher = more cholesterol in LBPA endosomes
In short: as §1

HeLa MZ [6] = experiment: as above
In short: as §1

Structure (SMILES) | LBPA endosome anti-LBPA integrated intensity (z-score) (A431 [1]) | LBPA endosome anti-LBPA integrated intensity (z-score) (HeLa MZ [2]) | whole-cell filipin (z-score) (A431 [3]) | whole-cell filipin (z-score) (HeLa MZ [4]) | filipin (z-score) (A431 [5]) | filipin (z-score) (HeLa MZ [6])
C#C[C@]1(O)CC[C@H]2[C@@H]3CCC4=CC(=O)CCC4=C3C=C[C@@]21CC [Gestrinone] | -0.489 | -0.347 | 0.15 | 0.634 | -0.436 | -0.437
CC(C)C[C@H]1C(=O)N2CCC[C@H]2[C@]2(O)O[C@](NC(=O)[C@@H]3C=C4c5cccc6[nH]c(Br)c(c56)C[C@H]4N(C)C3)(C(C)C)C(=O)N12 [Bromocryptine mesylate] | 0.99 | 2.32 | 1.54 | 0.742 | 0.487 | 0.695
CN1CCC2(C)c3cc(O)ccc3N(C)C12 (single isomer, unassigned; (-)) [(-)-Eseroline fumarate salt] | -0.298 | 0.682 | 0.444 | -0.261 | -0.415 | -0.33
O=[N+]([O-])c1cc([As](=O)(O)O)ccc1O [Roxarsone] | -0.422 | -1.01 | 0.39 | 0.562 | -0.281 | -0.327
CCC(C)C1O[C@]2(C=C[C@@H]1C)C[C@@H]1CC(C/C=C(\C)[C@@H](OC3C[C@H](OC)[C@@H](OC4C[C@H](OC)[C@@H](O)[C@H](C)O4)[C@H](C)O3)[C@@H](C)/C=C/C=C3\COC4[C@H](O)C(C)=CC(C(=O)O1)[C@]34O)O2 (stereo partly drawn) [Avermectin B1a] | -0.178 | 0.136 | -0.0649 | 0.727 | -0.285 | -0.0937
O=c1[nH]c2ccccc2n1C1CCN(CCCC(c2ccc(F)cc2)c2ccc(F)cc2)CC1 [Pimozide] | 0.798 | 0.814 | 0.271 | -0.393 | 0.65 | 0.34
C[C@@]12N[C@@H](Cc3ccccc31)c1ccccc12 [(-)-MK 801 hydrogen maleate] | -0.405 | 0.615 | -0.428 | -0.298 | -0.407 | -0.347
CC(C)(C)NCC(O)c1ccccc1Cl (stereo not drawn) [Tulobuterol] | -0.101 | 1.38 | 0.203 | 0.36 | -0.334 | -0.0322
